Shown are actives, neighbours in structure and some others; about 15% of the full set was active somewhere.
HCMV antiviral = qHTS Assay for inhibitors of the human cytomegalovirus (HCMV); HFF cells, HCMV-luciferase reporter, 72 h; active compounds read low; activity change, negative = inhibition, % at 57.5 µM; 410,000 compounds, 4.5% hits; in the data active means activity change below about -60%; inconclusive means no clear call, values can overlap the other calls; inactive means above about -39%
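Luciferase read-out from HCMV-luciferase-infected HFFs (MOI 1 PFU/cell) 72 h post infection at 37C; compounds added after 16 h cell attachment; activity normalized between buffer-only basal and Salinomycin (10uM) inhibitor controls.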
Pf growth 96h = Primary qHTS for delayed death inhibitors of the malarial parasite plastid, 96 hour incubation; P. falciparum luciferase reporter growth, 96 h; Potency, µM (series often up to 28.7 µM), actives largely listed as inhibitors; 320,000 compounds, 6.9% hits
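Luminescence readout: decreased luciferase signal marks inhibited growth of reporter-expressing P. falciparum in infected red cells (2% hematocrit, 0.05% parasitemia final), exposed to compound two generations (96 h, 37 C, 5% CO2).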
Pf growth 48h = Primary qHTS for delayed death inhibitors of the malarial parasite plastid, 48 hour incubation. AID 504832, 2011. Potency, µM (doses to about 28.7 µM), most hits filed as inhibitors. 310,000 compounds, 5.9% hits. P. falciparum luciferase growth in erythrocytes, 48 h
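Firefly luciferase activity from engineered P. falciparum reports growth; inhibitors lower the luminescent signal. Cultures contained 2% hematocrit erythrocytes at 0.1% final parasitemia.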
HCV inh = qHTS Assay for Inhibitors of Hepatitis C Virus (HCV). Huh7.5.1 HCVcc-Cre infection, luciferase reporter, 44 h. Potency, µM (top dose mostly 41.8 µM), most hits filed as inhibitors. 340,000 compounds, 3.4% hits. AID 651820, 2012
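Seed cells (1,000/well) for 4 h; treat with compound and infect with HCVcc-Cre, moi about 0.5. Incubate 44 h, then detect luciferase activity.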
Sm TGR inh = qHTS Assay for the Inhibitors of Schistosoma Mansoni Peroxiredoxins; Schistosoma mansoni thioredoxin glutathione reductase (TGR), Q962Y6; purified TGR, DTNB reduction, TNB absorbance 405 nm; Potency, µM (top dose mostly 114 µM), most hits filed as inhibitors; 360,000 compounds, 3% hits; AID 485364, 2010; further: nearly all actives have a fitted effect of over 60% in size
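Kinetic colorimetric format: TGR-catalysed, NADPH-driven DTNB reduction monitored via TNB absorbance. Enzyme dispensed at 20 nM; compound exposure 15 min at room temperature before reaction start.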
SARS PLpro yeast = qHTS of Yeast-based Assay for SARS-CoV PLP | S. cerevisiae expressing SARS-CoV PLpro, growth rescue | Potency, µM (series often up to 32.9 µM), actives largely listed as activators | 330,000 compounds, 0.19% hits | AID 485353, 2010; calls by dose curve; further: nearly all actives have a fitted effect of over 55% in size
A number is an active result; i = inactive; ? = inconclusive; nt = no result given; [ ] = remark or other dose. Unless noted, the call rests on the fitted dose curve; in most records, active means well fitted curve in the direction sought with a large enough effect; inconclusive means small, poorly fitted or top-dose-only effect, or another doubt; inactive means no such curve, though single readings can be large; an effect the other way counts as inactive or inconclusive.

SMILES	HCMV antiviral	Pf growth 96h	Pf growth 48h	HCV inh	Sm TGR inh	SARS PLpro yeast
CN(C)CCCN1c2ccccc2CCc2ccccc21	i	nt	nt	nt	i	i
COc1ccc2c(c1OC)C(=O)OC2Nc1nc(-c2cccc([N+](=O)[O-])c2)cs1 (centres undefined)	i	i	i	i	i	i
CC(C#N)Sc1ncnc2sc3c(c12)CCC3 (centres undefined)	?	i[5.75 µM]	i	i	i	i
CCOc1ccc(NC(=O)c2c(C)oc3nc(C)nc(N4CCOCC4)c23)cc1	i	nt	nt	nt	i	nt
COc1ccc(CN2CCOCCOCCN(Cc3ccc(OC)cc3)CCOCCOCC2)cc1	i	?	13µM	?	i	i
CCCCCCOc1ccc(CN2CCN(CCO)CC2)cc1	i	nt	i	10µM	i	i
COc1ccc(OC)c(CNC(=O)CCC(=O)N2Cc3cccc(OC)c3Oc3ncccc32)c1	i	?	i	i	i	i
CCN(CC)c1ccc(NC(=O)COC(=O)COc2ccccc2[N+](=O)[O-])cc1	i	i	i	i	i	i
C(=N\Nc1nc(Nc2ccccc2)nc(Nc2ccccc2)n1)/c1cccnc1	?	i	3.3µM	?	i	i
CN1CCN(C(=O)C2=C[C@H](c3ccc(Br)cc3)C[C@H](OCCCCO)O2)CC1	i	i	i	i	22µM	i
COCCNC(=O)C1CCCN(C(=O)c2ccc3ccccc3n2)CC1 (centres undefined)	i	nt	nt	nt	nt	nt
COc1ccc(Cn2ccnc2SCC(=O)Nc2cc(C(F)(F)F)ccc2Cl)cc1	i	nt	nt	nt	i	nt
COc1ccc2oc(=O)c(/C(C)=N/Nc3ccccc3)cc2c1	i	i	i	i	45µM	i
O=C(O)c1cccc(N/N=C/c2ccc(F)c(F)c2)c1	i	i	i	i	i	i
COc1ccc(NC(=O)N2CCCC2C(=O)Nc2ccccc2F)cc1 (centres undefined)	i	2.62µM	i	i	i	i
O=Cc1sc(N2CCOCC2)nc1-c1ccccc1	nt	i[5.75 µM]	i	nt	i	i
Cc1ccc(OCc2nnc(SCC(=O)O)n2-c2ccccc2)cc1	i	nt	nt	i	nt	nt
CCOc1ccc(N=C(NN)c2ccc3ccccc3n2)cc1	-69	i	i	?	i	i
Cc1cc(C)cc(NC(=O)c2ccc(CNc3c(N4CCOCC4)c(=O)c3=O)cc2)c1	i	i	nt	i	i	i
COc1ccc(-c2nn(-c3ccccc3)cc2/C=N/N2C(=O)CSC2=S)cc1	-96	i	nt	?	i	i
Cc1cccn2c(CN(C)CCC3CCCCO3)c(C(=O)N3CCCCC3)nc12 (centres undefined)	i	13µM	i	i	i	i
COc1cccc(C(=O)Nc2ccc3nc(N4CCC(C)CC4)cc(C)c3c2)c1	?	nt	nt	nt	i	nt
N=c1c2c(-c3ccccc3)c(-c3ccccc3)n(Cc3ccco3)c2ncn1CCO	i	i	?	13µM	?	i
Cc1cc2ncn(/N=C/c3ccc([N+](=O)[O-])o3)c2cc1C	-62	4.7µM	?	11µM	i	i
CSc1cccc(Nc2cc(C(=O)NCCCN(Cc3ccccc3)C(C)C)c3ccccc3n2)c1	-103.8	nt	nt	nt	i	nt
SMILES	HCMV antiviral	Pf growth 96h	Pf growth 48h	HCV inh	Sm TGR inh	SARS PLpro yeast
O=S(=O)(CCc1ccncc1)C1Cc2cccc3cccc1c23 (centres undefined)	i	i	i	i	35µM	i
O=C(c1ccco1)N1CCN(C2CC(=O)N(c3ccc(F)c(Cl)c3)C2=O)CC1 (centres undefined)	i	i	i	i	20µM	i
CCOc1ccc(-n2c(SCc3ccc(C#N)cc3)nnc2-c2cccnc2)cc1	i	i	?	i	i	i
COc1cc(CN2CCC(CO)(Cc3cccc(C(F)(F)F)c3)CC2)ccc1F	i	4.1µM	6.6µM	?	i	i
CCOc1ccc(-c2nnc(-c3ccncc3)o2)cc1	i	2.9µM	i	i	i	i
CCCCC(CC)CNC(=O)CCCCCn1c(=O)[nH]c2ccsc2c1=O (centres undefined)	i	nt	nt	nt	i	nt
O=C1CCCC2=C1C1(CCCC1)N=C(Nc1nc3cc(-c4ccccc4)ccc3o1)N2	i	nt	nt	nt	nt	nt
Fc1ccc2nc(C3CCCCN3Cc3nc(CC4CC4)no3)[nH]c2c1 (centres undefined)	i	i	?	i	i	i
O=C(Cc1csc(Nc2nc(=S)[nH]c3ccccc23)n1)N1CCN(c2cccc(Cl)c2)CC1	i	i	?	11µM	i	i

Source: PubChem BioAssay (National Center for Advancing Translational Sciences (NCATS))
